Test results: PubChem BioAssay (NCI)
The panel holds about 83,000 compounds, 20% with a hit somewhere; the sample as a whole holds those more often.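 Assay: single dose, 48 h. Readout: percent growth (0 = no net growth; negative = cell death). Active: <10.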 Values without a mark were called inactive. Activity calls are given as the source filed them.

System: T-47D breast
Assay: NCI-60 one-dose screen, 48 h (100 = growth as untreated, 0 = no growth, -100 = all killed)
Conditions: 10 µM unless noted

Structure (SMILES) | growth
CCOc1ccc(NC(=O)c2cc(OC)c(OC)c(OC)c2)cc1 | 37.2%
COc1cc(-c2cc(-c3ccc(Nc4ncnc5cc(Cl)ccc45)cc3)nc(N3CCN(C)CC3)n2)cc(OC)c1OC | 99.3%
COc1ccc(C/C(C)=C(\c2ccc(O)cc2)c2ccc(OCCN3CCCC3)cc2)cc1 | 73.3%
COC(=O)C1=C(C)NC(C)=C(C(=O)OCC(C)C)C1c1ccccc1[N+](=O)[O-] (stereo not drawn) | 56.1%
O=C1CC2C=CCN2C=C1NC(=O)C1CCCCC1 (stereo not drawn) | 84%
COc1ccc2nc3cc(Cl)ccc3c(NCCN)c2c1 | -72.3% (active)
COc1cccc(/C=C2\COc3ccc(O)cc3C2=O)c1 | 47.5%
COC(c1ccc2ccccc2c1)C(C)C(F)F (stereo not drawn) | 90%
COc1ccc(-c2ccc(-c3ccc(C(=N)N)cn3)s2)cc1 | 74.3%
O=C1Nc2ccc(F)cc2/C1=C\c1nc(-c2ccccc2F)n2ccccc12 | 88%
CCN1C(=S)N(CC)C2C1NC(=S)N2/N=C/C=C/c1ccccc1OC (stereo not drawn) | 59.4%
COc1ccc2c(c1)c(-c1nonc1-c1c[nH]c3ccc(Br)cc13)cn2C | 25.7%
N#Cc1c(-c2ccccc2)c(C#N)c2c(C#N)c(N)nn2c1N | 19.6%
COc1cccc(Nc2ccnc3[nH]c4ccc([N+](=O)[O-])cc4c23)c1 | 41.8%
Clc1nn2c(Cn3cnc4c(NCc5ccccc5)ncnc43)nnc2c2ccccc12 | 18.2%
O=C1CCC(C(=O)NN(c2ccccc2)c2ccccc2)N1 (stereo not drawn) | 103%
O=C1/C(=C/c2ccccc2)CN(C(=O)c2cccnc2)C/C1=C\c1ccccc1 | 9% (active)
COc1ccc(C(C)=O)cc1S(N)(=O)=O | 105%
O=C(CBr)CN1C(=O)c2ccccc2C1=O | 93.9%
CS(=O)(=O)Nc1cc(-c2ccc3ncnc(Nc4ccc5c(cnn5Cc5cccnc5)c4)c3c2)cnc1Cl | 0.364% (active)

Structure (SMILES) | growth
Cc1c(N2CN3C[C@H](C)N4CN(c5c(C)n(C)n(-c6ccccc6)c5=O)CN5C[C@@H](C)N(C2)C3C54)c(=O)n(-c2ccccc2)n1C (stereo partly drawn) | 105%
O=C(Nc1ncc(Cc2ccccc2Cl)s1)c1cccs1 | 56.1%
COc1ccc(Cc2nnc(Nc3nc4ccccc4s3)s2)cc1 | 113%
CCOC(=O)Nc1nc2ccc(SCC(C)C)cc2s1 | 24.3%
COc1cc(-c2nc3occn3c2-c2ccnc(NCCCNS(=O)(=O)c3ccccc3)n2)ccc1F | 8.36% (active)
CN(C)c1ccc(/C=C2/C=C(c3ccccc3)OC2=O)cc1 | 86.9%
COc1ccc(OC)c(-c2cn3nc(-c4c[nH]c5ccc(Br)cc45)sc3n2)c1 | 35.2%
CCNCc1ccc(O)c2ncccc12 | 27.3%
O=C(CCl)Nc1ccc2c(Nc3cc(O)ccc3Cl)ncnc2c1 | -52.4% (active)
CCNC(=O)Oc1ccc(/C(=C(/C)Cc2ccc(OC)cc2)c2ccc(OCCN3CCCCCC3)cc2)cc1 | 35.9%
CC(C)(C)c1cc(C=Nc2cccc(C(F)(F)F)c2)c(O)c(C(C)(C)C)c1 | 88.5%
C(/C=C/c1ccccc1)=Nc1ccc(CCc2ccc(N=C/C=C/c3ccccc3)cc2)cc1 | 97.5%
Cn1cc(C(=O)c2nc(-c3c[nH]c4ccc(Br)cc34)no2)c2cc(Br)ccc21 | 71.8%
Cc1[nH]c(C(=O)Nc2ccc(C(N)=O)cc2NC(C)C)c(Cl)c1Cl | 82.6%
O=C1OCC2=C1C(c1cccc(C(F)(F)F)c1)c1cc3c(cc1N2CCO)OCO3 (stereo not drawn) | 28%
COc1ccc2cc(-c3cnc4nonc4n3)ccc2c1 | 15.5%
Cn1ncc2ccc(-c3nc(-c4ccccc4)[nH]c3-c3n[nH]c(=O)n3C3CC3)cc21 | 82.7%
Cn1ccnc1C(=O)/C=C/c1ccc(C(=O)Nc2ccc(F)cc2)cc1 | 23.4%
O=C(CSc1nc2ccc([N+](=O)[O-])cc2[nH]1)Nc1cccc([N+](=O)[O-])c1 | 16.2%

System: BT-549 breast
Assay: as above
Conditions: 10 µM unless noted

Structure (SMILES) | growth
CCOc1ccc(NC(=O)c2cc(OC)c(OC)c(OC)c2)cc1 | 44.5%
COc1cc(-c2cc(-c3ccc(Nc4ncnc5cc(Cl)ccc45)cc3)nc(N3CCN(C)CC3)n2)cc(OC)c1OC | 94.5%
COc1ccc(C/C(C)=C(\c2ccc(O)cc2)c2ccc(OCCN3CCCC3)cc2)cc1 | 110%
COC(=O)C1=C(C)NC(C)=C(C(=O)OCC(C)C)C1c1ccccc1[N+](=O)[O-] (stereo not drawn) | 59.5%
O=C1CC2C=CCN2C=C1NC(=O)C1CCCCC1 (stereo not drawn) | 117%
COc1ccc2nc3cc(Cl)ccc3c(NCCN)c2c1 | -45.7% (active)
COc1cccc(/C=C2\COc3ccc(O)cc3C2=O)c1 | 78%
COC(c1ccc2ccccc2c1)C(C)C(F)F (stereo not drawn) | 95%
COc1ccc(-c2ccc(-c3ccc(C(=N)N)cn3)s2)cc1 | 88.1%
O=C1Nc2ccc(F)cc2/C1=C\c1nc(-c2ccccc2F)n2ccccc12 | 102%
CCN1C(=S)N(CC)C2C1NC(=S)N2/N=C/C=C/c1ccccc1OC (stereo not drawn) | 13.5%
COc1ccc2c(c1)c(-c1nonc1-c1c[nH]c3ccc(Br)cc13)cn2C | 63.6%
N#Cc1c(-c2ccccc2)c(C#N)c2c(C#N)c(N)nn2c1N | 47.4%
COc1cccc(Nc2ccnc3[nH]c4ccc([N+](=O)[O-])cc4c23)c1 | 80.3%
Clc1nn2c(Cn3cnc4c(NCc5ccccc5)ncnc43)nnc2c2ccccc12 | 25.8%
O=C1CCC(C(=O)NN(c2ccccc2)c2ccccc2)N1 (stereo not drawn) | 30.2%
O=C1/C(=C/c2ccccc2)CN(C(=O)c2cccnc2)C/C1=C\c1ccccc1 | -53.3% (active)
COc1ccc(C(C)=O)cc1S(N)(=O)=O | 95.6%
O=C(CBr)CN1C(=O)c2ccccc2C1=O | 111%
CS(=O)(=O)Nc1cc(-c2ccc3ncnc(Nc4ccc5c(cnn5Cc5cccnc5)c4)c3c2)cnc1Cl | 17.1%

Structure (SMILES) | growth
Cc1c(N2CN3C[C@H](C)N4CN(c5c(C)n(C)n(-c6ccccc6)c5=O)CN5C[C@@H](C)N(C2)C3C54)c(=O)n(-c2ccccc2)n1C (stereo partly drawn) | 113%
O=C(Nc1ncc(Cc2ccccc2Cl)s1)c1cccs1 | 68.7%
COc1ccc(Cc2nnc(Nc3nc4ccccc4s3)s2)cc1 | 99.6%
CCOC(=O)Nc1nc2ccc(SCC(C)C)cc2s1 | 47.1%
COc1cc(-c2nc3occn3c2-c2ccnc(NCCCNS(=O)(=O)c3ccccc3)n2)ccc1F | 29.7%
CN(C)c1ccc(/C=C2/C=C(c3ccccc3)OC2=O)cc1 | 98.6%
COc1ccc(OC)c(-c2cn3nc(-c4c[nH]c5ccc(Br)cc45)sc3n2)c1 | 76.2%
CCNCc1ccc(O)c2ncccc12 | 40.8%
O=C(CCl)Nc1ccc2c(Nc3cc(O)ccc3Cl)ncnc2c1 | -78.5% (active)
CCNC(=O)Oc1ccc(/C(=C(/C)Cc2ccc(OC)cc2)c2ccc(OCCN3CCCCCC3)cc2)cc1 | 89.1%
CC(C)(C)c1cc(C=Nc2cccc(C(F)(F)F)c2)c(O)c(C(C)(C)C)c1 | 106%
C(/C=C/c1ccccc1)=Nc1ccc(CCc2ccc(N=C/C=C/c3ccccc3)cc2)cc1 | 91.9%
Cn1cc(C(=O)c2nc(-c3c[nH]c4ccc(Br)cc34)no2)c2cc(Br)ccc21 | 79%
Cc1[nH]c(C(=O)Nc2ccc(C(N)=O)cc2NC(C)C)c(Cl)c1Cl | 93%
O=C1OCC2=C1C(c1cccc(C(F)(F)F)c1)c1cc3c(cc1N2CCO)OCO3 (stereo not drawn) | 55%
COc1ccc2cc(-c3cnc4nonc4n3)ccc2c1 | 56.3%
Cn1ncc2ccc(-c3nc(-c4ccccc4)[nH]c3-c3n[nH]c(=O)n3C3CC3)cc21 | 106%
Cn1ccnc1C(=O)/C=C/c1ccc(C(=O)Nc2ccc(F)cc2)cc1 | -14.9% (active)
O=C(CSc1nc2ccc([N+](=O)[O-])cc2[nH]1)Nc1cccc([N+](=O)[O-])c1 | 59%
